Results with a measured potency or affinity are listed apart. The source made the active and inactive calls.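 The calls were made as follows: active = cell killing, meaning signal decrease, with fitted half-maximal dose at or below ten times the top valid tested dose; inconclusive = poor fit, or flat curve with 30 to 70% signal loss; inactive = the rest.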
Experiment: HeLa cell cytotoxicity, dose response, cytotoxicity control for MITF activator project, CellTiter-Glo luminescence, cherry-pick samples (AID 540259);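 also: 0% = DMSO neutral control and -100% = mitoxantrone positive control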
Conditions: HeLa viability, CellTiter-Glo ATP luminescence, 24 h; series mostly up to 35 µM; activity change, negative = cytotoxicity: at the top concentration

Compound | activity change, negative = cytotoxicity
CSc1nc2ccc(NC(=O)c3cccs3)cc2s1 | -0.438% (inactive)
N/C(=N\OC(=O)C1CCCCC1)c1cccc(Br)c1 | 17.7% (inactive)
c1ccc(SCc2nc(-c3ccccn3)no2)cc1 | 17% (inactive)
O=C(Nc1cccnc1)c1cc(-c2ccc(Cl)cc2)on1 | 1.46% (inactive)
c1ccc(CSCc2cn3ccsc3n2)cc1 | 4.42% (inactive)
Cn1cccc1C(=O)N/N=C/c1c(Cl)cccc1Cl | 0.429% (inactive)
CCC(C)c1ccc(NC(=O)Nc2cccnc2)cc1 (configuration not stated) | 25% (inactive)
CN(C)c1ccc(/C=C/c2cccc[n+]2[O-])cc1 | 9.81% (inactive)
CCC(C)NC(=O)c1cc(-c2ccc(OC)cc2)on1 (configuration not stated) | -1.15% (inactive)
CCCCCc1ccc(-c2ccc(OC)cc2)nc1 | 4.7% (inactive)
CCN(CC)c1ccc(C(=O)NNC(=O)c2cccn2C)cc1 | 6.62% (inactive)
CSc1cccc(NC(=O)c2cnn3ccccc23)c1 | -3.79% (inactive)
Cc1cc(C(=O)Cn2nc(C(=O)O)c3ccccc3c2=O)c(C)n1CC(F)(F)F | 7.32% (inactive)
Cn1cc(Br)c(C(=O)Nc2sc3c(c2C(N)=O)CCCC3)n1 | 2.24% (inactive)
CC(C)C(=O)Nc1cccc(C(=O)Nc2nnc(C(C)C)s2)c1 | 10.2% (inactive)
O=c1[nH]c(COc2ccccc2)nc2ccccc12 | 8.05% (inactive)
CC(C)c1ccc(CNc2ncc(Br)cn2)cc1 | 10.1% (inactive)
C/C(=N\OC(=O)Nc1ccccc1)c1ccc(C)cc1 | 13.2% (inactive)
CN(C)S(=O)(=O)c1cccc(-c2nnc(-c3ccccc3)o2)c1 | 1.72% (inactive)

Compound | activity change, negative = cytotoxicity
O=C(Oc1ccc2ccccc2c1Cl)N1CCCCCC1 | -3.74% (inactive)
N#Cc1ccsc1NC(=O)CCc1ccccc1 | -1.2% (inactive)
Fc1ccccc1Nc1nc2ccccc2o1 | -19.8% (inactive)
O=C(N/N=C/c1ccccc1C(F)(F)F)c1ccc(O)cc1 | 12.3% (inactive)
Cc1ccc(N(O)C(=O)NCCCCNC(=O)N(O)c2ccc(C)cc2)cc1 | 9.8% (inactive)
CCN=c1scc(-c2ccc(F)cc2)n1/N=C/c1ccccn1 | 11.2% (inactive)
O=c1c(-c2ccc(O)cc2)coc2cc(O)cc(O)c12 | 3.81% (inactive)
N#C/C(=N\Nc1ccccc1F)C(=N)N1CCCCC1 | -9.97% (inactive)
O=C(Nc1ccc2oc(-c3ccccc3)nc2c1)c1cccnc1 | 5.53% (inactive)
Cc1nc2c3cnn(-c4ccc(C)c(C)c4)c3ncn2n1 | -8.14% (inactive)
COC(=O)Cc1csc(Nc2ccccc2Cl)n1 | 9.68% (inactive)
Cc1cccc(OCc2nc(-c3nonc3N)no2)c1C | -14.2% (inactive)
COc1ccc2cc(-c3csc(-c4cccnc4)n3)ccc2c1 | -5.03% (inactive)
c1ccc(-c2noc(CCC3CCCC3)n2)cc1 | -0.086% (inactive)
COc1ccccc1C(=O)NCC(=O)Nc1ccc2c(c1)CCC2 | 13.6% (inactive)
CCN(CC)c1ccc(-c2nc3cnccc3n2C)cc1 | -9.89% (inactive)
O=C(Nc1cccc(F)c1)NC1CCCCCCC1 | -4.47% (inactive)
O=C(Nc1ccc2ccccc2c1)c1cc(F)c(F)cc1Cl | -2.11% (inactive)
